Data reported in PubChem BioAssay (NCATS).
Unmarked numbers belong to inactive results. Records with an inconclusive call do not appear. A call without a number means that no potency is given here. Calls of active or inactive are those of the source. Unless noted, calls follow the shape of the dose curve; as a rule, active = well fitted curve in the direction sought with a large enough effect; inconclusive = small, poorly fitted or top-dose-only effect, or another doubt; inactive = no such curve, though single readings can be large; an effect the other way counts as inactive or inconclusive.

Key:
[1] = system: Zika virus NS2B-NS3 protease; assay: Primary screen GU AMC qHTS for Zika virus inhibitors (AID 1347154); also: nearly all actives have a fitted effect of over 70% in size
Procedure, shortened: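 Unlinked Zika NS2B hydrophilic domain/NS3 protease domain noncovalent complex (25 nM final) in 10 mM Tris-HCl pH 8.0, 0.01% Tween 20, with AMC peptide substrate. Fluorescence (ex 340, em 450 nm) change over 15 min, room temperature; percent inhibition fitted to 4-parameter Hill equation.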

[2] = Counterscreen qHTS for small molecule stabilizers of the endoplasmic reticulum resident proteome: GLuc-NoTag assay (AID 1508627);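 also: SH-SY5Y cells given compound then 100 nM thapsigargin to empty ER calcium; series mostly up to about 76 µM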
Procedure, shortened: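 SH-SY5Y cells stably expressing constitutively secreted GLuc (no SERCaMP tag) were pre-incubated 5 h, treated with compound for 19 h, then 100 nM thapsigargin for 4 h at 37C; medium GLuc read by coelenterazine luminescence.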

[3] = Confirmatory qHTS for small molecule stabilizers of the endoplasmic reticulum resident proteome: Secreted ER Calcium Modulated Protein (SERCaMP) assay (AID 1508628); also: nearly all actives have a fitted effect of over 40% in size; also: potency is read from the fitted curve at half-maximal effect
Procedure, shortened: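 We seeded SH-SY5Y-GLuc-SERCaMP cells, added compounds (three concentrations in the primary run, eleven up to 76.6 uM in confirmation), incubated 16 h, depleted ER calcium with thapsigargin, and read luciferase 4 h later.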

[4] = Cell Viability qHTS for small molecule stabilizers of the endoplasmic reticulum resident proteome (AID 1508629); conditions: cell viability counter-screen, 100 nM thapsigargin for final 4 h;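 also: human SH-SY5Y neuroblastoma cells carrying the GLuc-SERCaMP reporter; compound exposure about 46 h in total before the viability read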
[5] = target: Cytochrome P450 1A2 (Homo sapiens) (UniProt P05177); assay: p450-cyp1a2 (AID 410; calls by dose curve)
Procedure, shortened: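 Inhibition was calculated relative to 57 uM furafylline (full inhibition). The reaction used human CYP1A2 at 20nM with Luciferin-ME at its Km, 100uM, driven by an NADPH-regenerating system for 60 min at room temperature.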

[6] = target: Glucocorticoid receptor (Homo sapiens) (UniProt P04150); assay: GR-GFP Redistribution (AID 450;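 active = compounds whose dose series gives a full or clear partial fitted curve of increased nuclear translocation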; also: potency is read from the fitted curve at half-maximal effect); conditions: U2OS GR-GFP nuclear translocation, laser cytometry, 2 h
[7] = target: Glucocorticoid receptor (Homo sapiens) (UniProt P04150); assay: GR-EFC Redistribution (AID 451; calls by dose curve; also: potency is read from the fitted curve at half-maximal effect); conditions: CHO-K1 GR-EFC translocation, beta-gal luminescence, 2 h
Procedure, shortened: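 CHO-K1 cells stably expressing nuclear-localized β-gal enzyme acceptor and GR fused C-terminally to the enzyme donor fragment; ligand-driven nuclear translocation restores β-gal by complementation. Compounds titrated up to 46 uM final, 2 h at 37 °C; luminescence read.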

[8] = target: Mitogen-activated protein kinase 10 (Mus musculus) (UniProt Q61831); assay: JNK3 AlphaScreen Assay (AID 530; active = well fitted curve in either direction with a large enough effect, not every such curve was filed as active;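 also: kinase came from lysate of stimulated human HepG2 cells; signal reports phosphorylation of biotinylated GST-cJun 1-79 at Ser73 with 10 µM ATP; series mostly up to about 57 µM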)
Procedure, shortened: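 JNK3 came from HepG2 lysates pre-activated with IL-1beta and TNF-alpha and phosphorylated biotinylated GST-cJun (1-79) at 10 uM ATP, pH 7.6, room temperature. Compounds were titrated. AlphaScreen signal used anti-phospho-cJun (Ser73) antibody.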

[9] = target: 3',5'-cyclic-AMP phosphodiesterase 4B (Homo sapiens) (UniProt Q07343); assay: qHTS Assay for Inhibitors of PDE-IV (AID 607; active = well fitted activation curve with a large enough effect in the main read-out, with a control signal flat, not every such curve was filed as active)
Procedure, shortened: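 ACTOne HEK293 cells carry a modified cAMP-gated CNG channel and express endogenous PDE4; plated 1000 cells/well, compounds up to 22.9 uM final. Membrane-potential dye fluorescence (ex 535/em 590) was read; parental cells received 10 uM forskolin + 100 uM RO 20-1724.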

[10] = target: Cytochrome P450 2C9 (Homo sapiens) (UniProt P11712); assay: qHTS Assay for Inhibitors and Substrates of Cytochrome P450 2C9 (AID 883); also: nearly all actives have a fitted effect of over 60% in size
Procedure, shortened: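 CYP2C9 deoxyluciferin hydroxylation, 37C, 60 min with NADPH regeneration; 10nM enzyme, 100uM Luciferin-H (KM). Glo detection reagent stopped reaction; luminescence normalized to sulphaphenazole (57uM) full inhibition.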

[11] = target: Ubiquitin carboxyl-terminal hydrolase 1 (Homo sapiens) (UniProt O94782); assay: Inhibitors of USP1/UAF1: Pilot qHTS (AID 504865);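 also: rhodamine fluorescence freed from ubiquitin-rhodamine substrate followed over time; top concentration of the series differs between compounds; nearly all actives have a fitted effect of over 35% in size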
Procedure, shortened: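 USP1/UAF1 complex (1nM) preincubated with compound 15 min at room temperature, then Ub-Rho substrate (150nM final) added. Fluorescence read kinetically at 480/540 nm, 6 reads every 60 seconds. Buffer: 50mM HEPES pH 7.8, 0.5mM EDTA, 0.1 mg/ml BSA, 1mM TCEP, 0.01% Tween-20.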

[12] = target: DNA dC->dU-editing enzyme APOBEC-3G (Homo sapiens) (UniProt Q9HC16); assay: qHTS for inhibitors of Vif-A3G interactions: Validation (AID 588379)
Procedure, shortened: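 HeLa cells stably expressing Vif and A3G-eYFP, 700 cells/well, incubated overnight at 37 deg C, then exposed to compound overnight at 37 deg C. Inhibition of Vif-mediated degradation read as increased yellow fluorescence (Ex 488/Em 500-530) by laser-scanning cytometry.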

Glucocorticoid receptor (Homo sapiens), sequence (P04150 whole entry, looked up, the tested form may be a part): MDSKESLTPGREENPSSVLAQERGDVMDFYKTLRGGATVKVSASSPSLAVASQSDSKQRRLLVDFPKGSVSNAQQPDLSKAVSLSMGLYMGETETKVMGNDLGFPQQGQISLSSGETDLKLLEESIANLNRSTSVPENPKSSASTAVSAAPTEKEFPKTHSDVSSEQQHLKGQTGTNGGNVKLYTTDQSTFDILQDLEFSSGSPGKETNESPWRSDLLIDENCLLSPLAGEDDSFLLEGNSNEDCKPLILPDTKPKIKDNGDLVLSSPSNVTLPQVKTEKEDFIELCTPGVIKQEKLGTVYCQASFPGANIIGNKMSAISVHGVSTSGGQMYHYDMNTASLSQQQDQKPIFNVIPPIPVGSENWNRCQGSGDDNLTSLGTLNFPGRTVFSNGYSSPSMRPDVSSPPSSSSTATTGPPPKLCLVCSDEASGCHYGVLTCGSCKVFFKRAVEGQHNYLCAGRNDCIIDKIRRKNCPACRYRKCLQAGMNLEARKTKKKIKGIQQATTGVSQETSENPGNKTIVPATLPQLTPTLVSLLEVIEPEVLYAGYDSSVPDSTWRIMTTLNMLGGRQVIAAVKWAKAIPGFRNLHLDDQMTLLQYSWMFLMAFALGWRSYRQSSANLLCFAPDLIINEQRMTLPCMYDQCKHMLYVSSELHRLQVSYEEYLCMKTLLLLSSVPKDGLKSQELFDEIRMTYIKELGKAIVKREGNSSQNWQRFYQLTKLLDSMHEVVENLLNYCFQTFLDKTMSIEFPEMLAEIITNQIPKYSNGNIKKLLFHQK
3',5'-cyclic-AMP phosphodiesterase 4B (Homo sapiens), sequence (Q07343 whole entry, looked up): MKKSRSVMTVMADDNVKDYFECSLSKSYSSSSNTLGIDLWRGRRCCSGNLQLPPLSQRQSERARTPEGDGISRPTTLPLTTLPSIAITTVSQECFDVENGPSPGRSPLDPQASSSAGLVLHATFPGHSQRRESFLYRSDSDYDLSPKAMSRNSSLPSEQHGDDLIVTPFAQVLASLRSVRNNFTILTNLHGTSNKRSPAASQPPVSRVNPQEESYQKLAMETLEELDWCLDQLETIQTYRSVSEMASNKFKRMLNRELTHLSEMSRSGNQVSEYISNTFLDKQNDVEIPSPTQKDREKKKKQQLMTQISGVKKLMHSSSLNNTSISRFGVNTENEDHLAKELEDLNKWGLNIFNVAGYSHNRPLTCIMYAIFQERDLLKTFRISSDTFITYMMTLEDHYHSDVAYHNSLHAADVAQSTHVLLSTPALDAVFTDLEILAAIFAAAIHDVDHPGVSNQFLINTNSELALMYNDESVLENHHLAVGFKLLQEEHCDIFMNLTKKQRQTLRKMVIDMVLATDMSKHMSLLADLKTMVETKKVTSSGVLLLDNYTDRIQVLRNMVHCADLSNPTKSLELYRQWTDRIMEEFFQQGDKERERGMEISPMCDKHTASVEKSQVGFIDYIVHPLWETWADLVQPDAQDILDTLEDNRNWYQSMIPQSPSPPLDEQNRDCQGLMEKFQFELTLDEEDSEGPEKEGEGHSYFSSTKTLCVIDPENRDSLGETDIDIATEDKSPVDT
Cytochrome P450 1A2 (Homo sapiens), sequence (P05177 whole entry, looked up): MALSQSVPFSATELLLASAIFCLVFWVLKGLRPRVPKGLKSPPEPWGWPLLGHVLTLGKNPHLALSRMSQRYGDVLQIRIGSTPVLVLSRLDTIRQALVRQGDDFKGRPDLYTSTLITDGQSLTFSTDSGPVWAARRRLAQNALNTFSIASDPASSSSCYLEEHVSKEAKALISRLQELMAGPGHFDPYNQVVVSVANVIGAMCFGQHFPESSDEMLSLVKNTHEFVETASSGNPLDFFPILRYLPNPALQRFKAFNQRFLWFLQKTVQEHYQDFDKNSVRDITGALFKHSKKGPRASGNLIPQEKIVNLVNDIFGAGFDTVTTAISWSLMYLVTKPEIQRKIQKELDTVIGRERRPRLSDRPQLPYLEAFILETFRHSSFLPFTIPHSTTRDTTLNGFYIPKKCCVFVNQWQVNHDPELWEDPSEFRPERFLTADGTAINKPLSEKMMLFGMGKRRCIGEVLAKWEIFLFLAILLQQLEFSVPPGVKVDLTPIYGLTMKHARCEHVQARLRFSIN
Ubiquitin carboxyl-terminal hydrolase 1 (Homo sapiens), sequence (O94782 whole entry, looked up): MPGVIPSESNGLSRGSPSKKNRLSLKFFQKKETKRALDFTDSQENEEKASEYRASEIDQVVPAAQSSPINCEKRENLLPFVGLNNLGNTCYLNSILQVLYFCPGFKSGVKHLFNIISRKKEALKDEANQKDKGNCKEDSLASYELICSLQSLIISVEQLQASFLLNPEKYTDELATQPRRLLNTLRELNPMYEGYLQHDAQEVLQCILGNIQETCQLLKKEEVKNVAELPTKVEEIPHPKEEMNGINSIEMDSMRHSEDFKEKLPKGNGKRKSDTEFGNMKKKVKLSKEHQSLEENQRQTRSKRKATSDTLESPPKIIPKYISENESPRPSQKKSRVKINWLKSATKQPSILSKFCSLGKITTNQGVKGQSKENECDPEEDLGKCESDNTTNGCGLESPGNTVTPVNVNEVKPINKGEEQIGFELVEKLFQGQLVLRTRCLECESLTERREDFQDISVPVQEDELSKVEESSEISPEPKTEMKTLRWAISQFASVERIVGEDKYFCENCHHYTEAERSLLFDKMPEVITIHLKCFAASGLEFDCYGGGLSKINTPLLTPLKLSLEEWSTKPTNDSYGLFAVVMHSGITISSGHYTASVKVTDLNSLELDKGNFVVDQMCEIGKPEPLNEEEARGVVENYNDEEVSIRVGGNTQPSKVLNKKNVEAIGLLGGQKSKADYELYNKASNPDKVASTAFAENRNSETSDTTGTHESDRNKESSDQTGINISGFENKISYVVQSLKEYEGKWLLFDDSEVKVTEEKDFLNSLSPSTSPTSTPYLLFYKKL
DNA dC->dU-editing enzyme APOBEC-3G (Homo sapiens), sequence (Q9HC16 whole entry, looked up): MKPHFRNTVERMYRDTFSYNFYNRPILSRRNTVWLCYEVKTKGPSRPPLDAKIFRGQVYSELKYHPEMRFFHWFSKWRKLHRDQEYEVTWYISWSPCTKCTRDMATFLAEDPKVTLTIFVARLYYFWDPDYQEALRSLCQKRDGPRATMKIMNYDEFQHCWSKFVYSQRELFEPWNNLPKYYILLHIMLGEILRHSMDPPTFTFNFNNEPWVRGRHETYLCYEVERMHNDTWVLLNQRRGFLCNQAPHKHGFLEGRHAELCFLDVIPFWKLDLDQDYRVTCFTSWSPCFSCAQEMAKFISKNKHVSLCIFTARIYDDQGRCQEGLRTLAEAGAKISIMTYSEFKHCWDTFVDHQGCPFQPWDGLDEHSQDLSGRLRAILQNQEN
Cytochrome P450 2C9 (Homo sapiens), sequence (P11712 whole entry, looked up): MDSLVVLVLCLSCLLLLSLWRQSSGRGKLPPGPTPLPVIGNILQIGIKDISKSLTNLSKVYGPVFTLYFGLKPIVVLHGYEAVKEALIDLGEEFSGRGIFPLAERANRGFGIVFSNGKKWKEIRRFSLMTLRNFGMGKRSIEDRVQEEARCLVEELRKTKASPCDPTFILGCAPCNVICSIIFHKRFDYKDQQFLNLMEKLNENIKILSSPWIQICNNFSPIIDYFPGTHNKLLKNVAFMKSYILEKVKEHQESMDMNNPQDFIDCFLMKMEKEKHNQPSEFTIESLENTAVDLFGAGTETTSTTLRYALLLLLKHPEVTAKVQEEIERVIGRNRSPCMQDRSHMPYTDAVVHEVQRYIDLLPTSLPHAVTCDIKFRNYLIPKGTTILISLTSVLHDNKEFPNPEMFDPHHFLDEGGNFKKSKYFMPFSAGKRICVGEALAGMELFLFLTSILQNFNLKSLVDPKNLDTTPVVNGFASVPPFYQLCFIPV

O=C(O)C1NCCN(C(=O)c2ccc3c(ccc4ccccc43)c2)C1C(=O)O (centres undefined)
Potency [1]: inactive
Potency [2]: inactive
Potency [3]: inactive
max response [4]: 28.7%

CN(Cc1ccccc1)C(=O)[C@H](Cc1ccc2ccccc2c1)NC(=O)[C@@H]1CCCN1C(=O)Nc1ccccc1[N+](=O)[O-]
Potency [1]: inactive
Potency [2]: inactive
Potency [3]: 10 µM (active)
max response [4]: 12.2%

C[C@@H](NCc1cc(Br)cc2[nH]c(=O)c(=O)[nH]c12)P(=O)(O)O
Potency [5]: inactive
Potency [6]: 0.264 µM (active)
Potency [7]: > 46 µM
Potency [8]: inactive
Potency [9]: inactive
Potency [10]: inactive
Potency [11]: inactive
Potency [12]: inactive
Potency [1]: inactive
Potency [2]: inactive
Potency [3]: inactive
